Results published in PubChem BioAssay (NCI).
Compounds without any hit were thinned out: in the full panel of roughly 83,000, 20% have a hit.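 Negative percent growth values reflect cell death: -40 means 40% of the cells present at the start died, and -100 means all died.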 Activity calls are given as the source filed them. How the source made its calls: active means growth percent below 10; inactive means the rest.

Columns and labels:
Assay in all cases: NCI-60 one-dose screen, 48 h (100 = growth as untreated, 0 = no growth, -100 = all killed)
SR leukemia = settings: 10 µM unless noted
RPMI-8226 leukemia = settings: 10 µM unless noted
OVCAR-8 ovarian = settings: 10 µM unless noted
OVCAR-5 ovarian = settings: 10 µM unless noted
OVCAR-4 ovarian = settings: 10 µM unless noted
SK-OV-3 ovarian = settings: 10 µM unless noted
IGROV1 ovarian = settings: 10 µM unless noted
OVCAR-3 ovarian = settings: 10 µM unless noted
HS 578T breast = settings: 10 µM
NCI/ADR-RES ovarian = settings: 10 µM unless noted

Measured: growth

COc1cc(C2C=C(C)N=C3SC=NN32)cc(OC)c1OC (stereo not given)
inactive: SR leukemia 102% | RPMI-8226 leukemia 98.9% | OVCAR-8 ovarian 92% | OVCAR-5 ovarian 91.6% | OVCAR-4 ovarian 103% | SK-OV-3 ovarian 111% | IGROV1 ovarian 118% | OVCAR-3 ovarian 116% | HS 578T breast 106% | NCI/ADR-RES ovarian 104%

C#CC[C@@H]1C[C@]2(C)[C@H]3CC[C@@H]4[C@H]5C(C(=C)C)CC[C@]5(C(=O)NCCCN5CCN(CCCN)CC5)CC[C@@]4(C)[C@]3(C)CC[C@H]2C(C)(C)[C@H]1OC(C)=O (stereo not given in full)
inactive: SK-OV-3 ovarian 108% | HS 578T breast 14.8% | NCI/ADR-RES ovarian 38.8%
active: SR leukemia -13.6% | RPMI-8226 leukemia -48.5% | OVCAR-8 ovarian -6.54% | OVCAR-5 ovarian -61.3% | OVCAR-4 ovarian -42.3% | IGROV1 ovarian -46.7% | OVCAR-3 ovarian -83%

C[C@]12CCc3nc(Nc4ccc(O)cc4)sc3C1=CC[C@@H]1[C@@H]2CC[C@]2(C)/C(=N/NC(N)=S)CC[C@@H]12
active: SR leukemia -5.27% | RPMI-8226 leukemia -16.3% | OVCAR-8 ovarian 4.45% | OVCAR-4 ovarian -16.9% | SK-OV-3 ovarian -19% | IGROV1 ovarian -61.2% | OVCAR-3 ovarian -68.8% | HS 578T breast -4.57%
inactive: OVCAR-5 ovarian 49.9% | NCI/ADR-RES ovarian 15%

CCCc1n(Cc2ccc3ccccc3n2)cc[n+]1Cc1ccc2ccccc2n1
active: RPMI-8226 leukemia -10.8% | OVCAR-4 ovarian 8.56% | OVCAR-3 ovarian 9.64%
inactive: SR leukemia 13% | OVCAR-8 ovarian 35.6% | OVCAR-5 ovarian 47.7% | SK-OV-3 ovarian 61.6% | IGROV1 ovarian 30.6% | HS 578T breast 58.8% | NCI/ADR-RES ovarian 98.4%

Nc1nonc1-c1nc2ccccc2n1Cc1ccc(F)cc1
inactive: SR leukemia 22.3% | RPMI-8226 leukemia 64.4% | OVCAR-8 ovarian 76.7% | OVCAR-5 ovarian 80.4% | OVCAR-4 ovarian 66.9% | SK-OV-3 ovarian 54.4% | IGROV1 ovarian 48.7% | OVCAR-3 ovarian 48.5% | HS 578T breast 53.6% | NCI/ADR-RES ovarian 36.8%

COc1cc2c(cc1C)NC(=O)/C2=C\c1c[nH]c2ccccc12
inactive: SR leukemia 46.4% | RPMI-8226 leukemia 59.7% | OVCAR-8 ovarian 69.3% | OVCAR-5 ovarian 75.3% | OVCAR-4 ovarian 64.8% | SK-OV-3 ovarian 97.4% | OVCAR-3 ovarian 65.9% | HS 578T breast 75.2% | NCI/ADR-RES ovarian 77%
active: IGROV1 ovarian -6.11%

CCN(CC)CCCC(C)Nc1cnc(C(=O)Nc2cccc3ccc(OC)nc23)cn1 (stereo not given)
active: SR leukemia -5.71% | OVCAR-3 ovarian -30.7%
inactive: RPMI-8226 leukemia 23.8% | OVCAR-8 ovarian 68.2% | OVCAR-5 ovarian 91.3% | OVCAR-4 ovarian 98.1% | SK-OV-3 ovarian 87% | IGROV1 ovarian 78.3% | HS 578T breast 69.5% | NCI/ADR-RES ovarian 76.1%

Cc1[nH]n(C(=O)c2ccncc2)c(=O)c1N=Nc1ccc(O)c(C(=O)O)c1
inactive: SR leukemia 10.1% | RPMI-8226 leukemia 51.5% | OVCAR-8 ovarian 115% | OVCAR-5 ovarian 123% | OVCAR-4 ovarian 109% | SK-OV-3 ovarian 108% | IGROV1 ovarian 94.7% | OVCAR-3 ovarian 105% | HS 578T breast 96.2% | NCI/ADR-RES ovarian 110%

COc1ccc(/C=c2\c(=O)n(-c3ccccc3)c3nn4c(n23)=NNC42CCCCC2)cc1
inactive: SR leukemia 115% | RPMI-8226 leukemia 107% | OVCAR-8 ovarian 95.1% | OVCAR-5 ovarian 113% | OVCAR-4 ovarian 106% | SK-OV-3 ovarian 95.5% | IGROV1 ovarian 88.5% | OVCAR-3 ovarian 95.9% | HS 578T breast 104% | NCI/ADR-RES ovarian 99.4%

O=C(c1ccc(C(F)(F)F)c(Cl)c1)N(Cc1ccc(Cl)cc1)c1ccc(-c2cc(C(F)(F)F)[nH]n2)c(O)c1
active: RPMI-8226 leukemia 1.58% | SK-OV-3 ovarian -4.32% | OVCAR-3 ovarian 6.9% | HS 578T breast 3.66% | NCI/ADR-RES ovarian 2.97%
inactive: SR leukemia 20% | OVCAR-8 ovarian 11% | OVCAR-5 ovarian 17.3% | OVCAR-4 ovarian 19.9% | IGROV1 ovarian 15.2%

CN(C)c1ccc(/C=N/Nc2nnc3n2N=C(c2ccc(Cl)cc2)CS3)cc1
inactive: SR leukemia 94.1% | RPMI-8226 leukemia 82.5% | OVCAR-8 ovarian 96.5% | OVCAR-5 ovarian 108% | OVCAR-4 ovarian 98.8% | SK-OV-3 ovarian 108% | IGROV1 ovarian 84.4% | OVCAR-3 ovarian 102% | HS 578T breast 92% | NCI/ADR-RES ovarian 94%

CCc1ccc2c(c1)N(CCO)C1=C(C(=O)OC1)C2c1cccc(Br)c1 (stereo not given)
inactive: SR leukemia 28.6% | RPMI-8226 leukemia 24.7% | OVCAR-8 ovarian 33.7% | OVCAR-5 ovarian 36.4% | OVCAR-4 ovarian 59.9% | SK-OV-3 ovarian 28.1% | IGROV1 ovarian 39.3%
active: OVCAR-3 ovarian -10.6% | HS 578T breast 3.25% | NCI/ADR-RES ovarian 9.74%

Nc1c(C(=O)c2ccc(Br)cc2)sc2nc3c(cc12)CCCC3
inactive: SR leukemia 65.3% | RPMI-8226 leukemia 94.6% | OVCAR-8 ovarian 98.7% | OVCAR-5 ovarian 88% | OVCAR-4 ovarian 105% | SK-OV-3 ovarian 106% | IGROV1 ovarian 108% | OVCAR-3 ovarian 95.4% | HS 578T breast 109% | NCI/ADR-RES ovarian 85.7%

O=c1[nH]c2cc(Cl)c(Cl)cc2o1
inactive: SR leukemia 126% | RPMI-8226 leukemia 111% | OVCAR-8 ovarian 104% | OVCAR-5 ovarian 113% | OVCAR-4 ovarian 106% | SK-OV-3 ovarian 107% | IGROV1 ovarian 138% | OVCAR-3 ovarian 102% | HS 578T breast 100% | NCI/ADR-RES ovarian 116%

COc1cc(/C=C/C(=O)c2c(C)nc3ccccc3c2C)ccc1OCCCOc1cc2c(cc1OC)C(=O)N1CCC[C@H]1C=N2
active: SR leukemia -34.3% | RPMI-8226 leukemia -22.6% | OVCAR-5 ovarian -23.1% | OVCAR-4 ovarian -10.9% | SK-OV-3 ovarian -9.97% | IGROV1 ovarian -61.7% | OVCAR-3 ovarian -86.9% | HS 578T breast -2.33%
inactive: OVCAR-8 ovarian 12.3% | NCI/ADR-RES ovarian 13.9%

Cc1ccc2cc3c(NC(=O)c4cccnc4)nn(C)c3nc2c1
inactive: SR leukemia 95.8% | RPMI-8226 leukemia 76.3% | OVCAR-8 ovarian 94.6% | OVCAR-5 ovarian 102% | OVCAR-4 ovarian 97.1% | SK-OV-3 ovarian 94.2% | IGROV1 ovarian 80.6% | OVCAR-3 ovarian 91.1% | HS 578T breast 96% | NCI/ADR-RES ovarian 95%

O=C(Nc1ccc(Br)cc1)Nc1ccccc1Cl
inactive: SR leukemia 84.9% | RPMI-8226 leukemia 50% | OVCAR-8 ovarian 79.8% | OVCAR-5 ovarian 90.1% | OVCAR-4 ovarian 75.1% | SK-OV-3 ovarian 84.6% | IGROV1 ovarian 63.9% | OVCAR-3 ovarian 88.1% | HS 578T breast 99.7% | NCI/ADR-RES ovarian 80%

COc1ccc2[nH]cc(/C=C3\C(=O)Nc4ccccc43)c2c1
inactive: RPMI-8226 leukemia 31.3% | OVCAR-8 ovarian 31.9% | OVCAR-5 ovarian 52.9% | OVCAR-4 ovarian 54.6% | SK-OV-3 ovarian 38.9% | OVCAR-3 ovarian 35.5% | HS 578T breast 33.2% | NCI/ADR-RES ovarian 23.1%
active: SR leukemia 2.21% | IGROV1 ovarian -21.9%

Cc1n(Cc2ccc3ccccc3n2)cc[n+]1Cc1ccc2ccccc2c1
inactive: SR leukemia 11.6% | OVCAR-8 ovarian 11.9% | HS 578T breast 24.4% | NCI/ADR-RES ovarian 98.7%
active: RPMI-8226 leukemia -3.22% | OVCAR-5 ovarian 9.08% | OVCAR-4 ovarian 7.17% | SK-OV-3 ovarian -2.36% | IGROV1 ovarian 5.65% | OVCAR-3 ovarian 6.35%

COc1cc(C2=NOC(c3cc(OC)c(OC)c(OC)c3)C2)ccc1OCCCCOc1cc2c(cc1OC)C(=O)N1CCC[C@H]1C=N2 (stereo not given in full)
active: SR leukemia -24.8% | RPMI-8226 leukemia -27.3% | OVCAR-8 ovarian 6.96% | OVCAR-5 ovarian 9.04% | OVCAR-4 ovarian -35.6% | IGROV1 ovarian -3.57% | OVCAR-3 ovarian -34.1% | HS 578T breast -10.4%
inactive: SK-OV-3 ovarian 10.4% | NCI/ADR-RES ovarian 18.4%

C#CC[C@@H]1C[C@]2(C)[C@H]3CC=C4[C@H]5[C@@H](C)[C@H](C)CC[C@]5(C(=O)NCCCN5CCN(CCCN)CC5)CC[C@@]4(C)[C@]3(C)CC[C@H]2C(C)(C)[C@H]1OC(C)=O
active: SR leukemia -5.62% | RPMI-8226 leukemia -52.1% | OVCAR-8 ovarian -58.3% | OVCAR-4 ovarian -17.5% | IGROV1 ovarian -60.5% | OVCAR-3 ovarian -73.7% | HS 578T breast -25.3%
inactive: OVCAR-5 ovarian 29.4% | SK-OV-3 ovarian 115% | NCI/ADR-RES ovarian 61.7%

COC1=CC(c2ccc[nH]2)=N/C1=C\c1[nH]c(C)c(C(=O)CCCCCCCCC(=O)O[C@H]2CC[C@H]3C4CCc5cc(O)ccc5C4CC[C@]23C)c1C (stereo not given in full)
active: SR leukemia -14.6%
inactive: RPMI-8226 leukemia 33.2% | OVCAR-8 ovarian 12.2% | OVCAR-5 ovarian 52.1% | OVCAR-4 ovarian 49.7% | SK-OV-3 ovarian 49.2% | IGROV1 ovarian 22.7% | OVCAR-3 ovarian 13.7% | HS 578T breast 10.7% | NCI/ADR-RES ovarian 68.3%

C#CC[C@@H]1C[C@]2(C)[C@H]3CC=C4[C@H]5[C@@H](C)[C@H](C)CC[C@]5(C(=O)NCCCCN)CC[C@@]4(C)[C@]3(C)CC[C@H]2C(C)(C)[C@H]1OC(C)=O
active: SR leukemia -19.2% | RPMI-8226 leukemia 5.75%
inactive: OVCAR-8 ovarian 63.7% | OVCAR-5 ovarian 108% | OVCAR-4 ovarian 68.3% | SK-OV-3 ovarian 109% | IGROV1 ovarian 74.8% | OVCAR-3 ovarian 55.6% | HS 578T breast 102% | NCI/ADR-RES ovarian 86.1%

O=C1/C(=C\c2cccn2C(=O)c2ccccc2)c2ccccc2N1c1c(Cl)cccc1Cl
inactive: SR leukemia 25% | RPMI-8226 leukemia 69.6% | OVCAR-8 ovarian 87% | OVCAR-5 ovarian 87.9% | OVCAR-4 ovarian 59.4% | SK-OV-3 ovarian 95% | IGROV1 ovarian 71.2% | OVCAR-3 ovarian 70.4% | HS 578T breast 95.6% | NCI/ADR-RES ovarian 82.2%

NS(=O)(=O)c1ccc(N2N=C(c3ccc(Br)cc3)CC2c2cn(-c3ccccc3)nc2-c2ccc(Cl)cc2)cc1 (stereo not given)
inactive: SR leukemia 72% | RPMI-8226 leukemia 74% | OVCAR-8 ovarian 90.6% | OVCAR-5 ovarian 102% | OVCAR-4 ovarian 93.7% | SK-OV-3 ovarian 94.7% | IGROV1 ovarian 93.8% | OVCAR-3 ovarian 95.1% | HS 578T breast 100% | NCI/ADR-RES ovarian 86.6%

CC1=NOCC(=O)N1
inactive: SR leukemia 97.5% | RPMI-8226 leukemia 99.9% | OVCAR-8 ovarian 107% | OVCAR-5 ovarian 95.3% | OVCAR-4 ovarian 95.4% | SK-OV-3 ovarian 103% | IGROV1 ovarian 104% | OVCAR-3 ovarian 108% | HS 578T breast 117% | NCI/ADR-RES ovarian 110%
